Results reported in PubChem BioAssay AID488969 (Vanderbilt High Throughput Screening Facility, 2010).
The full ranking holds about 110,000 compounds; the median of “z-score” is about -0.1, and the highest 2% start at about 2. Shown is part of a subset that was picked to be rich in the highest values. Calls of active or inactive are those of the source.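 The calls were made as follows: active = z-score in the third read window above 3 or below -3; inactive = the rest.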

target: Metabotropic glutamate receptor 8 (Rattus norvegicus) (UniProt P70579); assay: rat mGluR8 modulators via GIRK flux, primary screen, cell-based, thallium flux, HTS (AID 488969); conditions: HEK293 rat mGluR8, GIRK (G protein-gated inwardly rectifying potassium channel) thallium flux, FluoZin2; at 10 µM; stronger effect = higher value; submaximal glutamate (EC20) added with thallium
Sequence (P70579 whole entry, looked up): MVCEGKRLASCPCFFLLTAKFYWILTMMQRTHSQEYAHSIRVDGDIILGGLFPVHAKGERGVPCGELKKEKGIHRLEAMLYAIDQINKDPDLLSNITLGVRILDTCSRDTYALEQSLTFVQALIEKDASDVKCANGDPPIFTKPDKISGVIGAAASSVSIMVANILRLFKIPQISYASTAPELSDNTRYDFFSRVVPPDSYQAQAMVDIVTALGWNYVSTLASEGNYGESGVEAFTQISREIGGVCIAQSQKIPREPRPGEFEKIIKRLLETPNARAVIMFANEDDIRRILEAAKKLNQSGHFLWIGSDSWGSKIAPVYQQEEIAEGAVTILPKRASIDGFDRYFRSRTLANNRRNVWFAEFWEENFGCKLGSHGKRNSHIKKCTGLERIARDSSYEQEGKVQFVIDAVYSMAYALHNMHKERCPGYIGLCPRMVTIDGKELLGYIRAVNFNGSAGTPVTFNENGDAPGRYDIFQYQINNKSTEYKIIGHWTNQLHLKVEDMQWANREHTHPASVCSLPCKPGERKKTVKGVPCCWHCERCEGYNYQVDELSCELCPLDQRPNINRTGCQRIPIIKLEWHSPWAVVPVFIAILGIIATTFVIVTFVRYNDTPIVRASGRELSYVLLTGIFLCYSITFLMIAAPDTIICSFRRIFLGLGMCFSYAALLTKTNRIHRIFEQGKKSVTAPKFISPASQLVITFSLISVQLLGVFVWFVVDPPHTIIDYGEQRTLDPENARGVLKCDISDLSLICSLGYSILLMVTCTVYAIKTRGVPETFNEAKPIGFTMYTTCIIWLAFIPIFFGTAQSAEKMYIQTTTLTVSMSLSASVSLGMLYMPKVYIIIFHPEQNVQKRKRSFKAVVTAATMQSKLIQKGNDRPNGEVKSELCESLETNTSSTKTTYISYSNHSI

Row | Compound | z-score
1 | CC(C)(C)Nc1nc(Cl)nc(NC(C)(C)C)n1 | -0.0263
2 | COc1ccc(CNC(=O)Cc2csc(Nc3nc(=S)[nH]c4ccccc34)n2)cc1 | 8.83 (active)
3 | COc1cc(/C=C2/C(=O)N(c3ccccc3)N=C2C)ccc1OS(=O)(=O)c1ccccc1 | -0.322
4 | Cc1ccc2cc(CN(CCN3CCCC3)C(=O)Nc3ccc(F)cc3)c(=O)[nH]c2c1C | 2.05
5 | CCOc1ccc(-c2nc(-c3ccncc3)no2)cc1OCC | 2.12
6 | CNc1ccccc1-n1ccc(-c2ccccc2)n1 | 1.11
7 | CC1=NN(c2ccccc2)C(=O)C1C(=O)c1ccccc1 (stereo unspecified) | -0.168
8 | COc1ccc2cc(C(=O)NCCO)sc(=O)c2c1OC | -0.297
9 | Cc1cc(NC(=O)c2ccc(C)s2)n(-c2ccccc2)n1 | 0.239
10 | CCC(=O)Nc1cccc(NC(=S)NC(=O)Cc2ccccc2)c1 | -0.281
11 | CCCC(=O)Nc1ccccc1-c1nnn(CC(=O)Nc2ccc(OCC)cc2)n1 | -0.817
12 | COc1cc(CN2CCCC(C)C2)cc([N+](=O)[O-])c1O (stereo unspecified) | -0.494
13 | Cc1ccc(S(=O)(=O)NCCNC(=O)C2CCCNC2=O)cc1 (stereo unspecified) | 2.41
14 | CCOC(=O)c1cc(CC)sc1NC(=O)c1ccc(N2C(=O)CCC2=O)cc1 | -0.383
15 | COc1ccc(CN(C(=O)CO/N=C/c2ccccc2)c2ccccc2C(=O)O)cc1 | -0.413
16 | COc1ccc(/C=C/C(=O)c2sc(-c3ccccc3)nc2C)cc1 | 0.276
17 | CC(=O)N(c1ccccc1)c1nc(C)cc(C)c1C#N | -0.111
18 | COC(=O)c1ccc(Cl)c(NC(=O)CN2CCOCC2)c1 | 0.185
19 | Fc1ccc(NC(=S)Nc2ccccc2OC(F)F)cc1Cl | 6.05 (active)

Row | Compound | z-score
20 | Cc1cccc(C)c1N1CCc2cn[nH]c21 | -0.273
21 | C=CCNC(=S)Nc1ccc2nc(C)c(C)nc2c1 | 0.0978
22 | CC1(C)CC(c2csc(N)n2)CCO1 (stereo unspecified) | 0.945
23 | Cc1ccc(C(=O)Nc2nnc(-c3ccco3)o2)cc1 | 0.435
24 | O=C(Nc1ccc([N+](=O)[O-])cn1)c1cc(-c2cccc(Cl)c2)nc2ccccc12 | -0.658
25 | CCOC(=O)c1nnn(-c2nonc2N)c1COc1cc(C)c(Cl)c(C)c1 | -0.174
26 | NC(=S)N=Nc1c(O)n(Cc2ccc(F)cc2)c2ccccc12 | 1.76
27 | Cc1ccc(C)c(-n2c(SCC(N)=O)nnc2-c2ccccn2)c1 | -0.142
28 | Cc1nc2ccccn2c1C(=O)NN | 2.34
29 | Cc1cccc(N/C=C/c2onc(C)c2[N+](=O)[O-])c1 | 1.43
30 | CCNc1ccc(S(=O)(=O)N(C)C)cc1NCC(=O)Nc1ccc(Br)cc1F | -0.257
31 | O=c1cc(NCc2ccco2)c2ccccc2o1 | -0.304
32 | COc1cccc(OCC(=O)N(Cc2nc(-c3ccc(Cl)cc3)no2)C(C)C)c1 | 0.0492
33 | C=CCn1c(-c2csc3c2CCC(C)C3)n[nH]c1=S (stereo unspecified) | 0.494
34 | Cc1cc(C)n2nc(C(=O)OCC(=O)Nc3ccc4c(c3)OC(F)(F)O4)nc2n1 | -0.0308
35 | COc1ccc(C(=O)CSc2nnc(-c3ccc(C)cc3)o2)cc1 | 2.18
36 | CCc1ccc(C2C(C#N)=C(N)C(C#N)(C#N)C3=CCC(C(C)(C)C)CC32)cc1 (stereo unspecified) | -0.0406
37 | COCc1nnc(NC(=O)CCSc2ccccc2)s1 | -0.0854
38 | CC(C)(C)NS(=O)(=O)c1ccc(CCC(=O)Nc2cc(Cl)ccc2Oc2ccccc2)cc1 | 0.0264

Row | Compound | z-score
39 | Cn1c(SCc2nnc(-c3ccc(F)cc3)o2)nnc1C1COc2ccccc2O1 (stereo unspecified) | -0.382
40 | CCn1nnc(-c2ccccc2NC(=O)c2cc(OC)cc(OC)c2)n1 | -0.139
41 | COC(=O)c1ccccc1NC(=S)N(Cc1ccc2c(c1)OCO2)Cc1cc2cc(C)ccc2[nH]c1=O | 2.03
42 | CCCCCCCC(=O)NNC(=O)c1ccc([N+](=O)[O-])cc1 | -0.209
43 | CC(=N\Nc1ccc(Cl)cc1)/C(=N/O)C(=O)Nc1ccccc1 | 0.0464
44 | COc1cccc(C(=O)N/N=C(/CCC(=O)O)c2ccccc2)c1 | -0.189
45 | COc1ccc(C(=O)C(CCCCC(CN(C)C)C(=O)c2ccc(OC)cc2)CN(C)C)cc1 (stereo unspecified) | -0.494
46 | O=C(NNC(=O)c1cc(-c2ccccc2)n(-c2ccccc2)n1)c1cccc([N+](=O)[O-])c1 | 6.49 (active)
47 | COc1cc(-c2nnc(SCC(=O)N3CCCC3)o2)cc(OC)c1OC | 2.2
48 | CC(C)CC(NC(=O)c1ccc(Cl)cc1)C(=O)O (stereo unspecified) | -0.0425
49 | COc1ccc(CC(=O)N/N=C/c2cccn2-c2ccc([N+](=O)[O-])cc2)cc1OC | -0.892
50 | Cc1ccc(N2C(=O)CCSC23C(=O)Nc2ccccc23)cc1 (stereo unspecified) | -0.0429
51 | COc1cc(C(=O)CSc2nncn2C)cc(OC)c1OC | -0.245
52 | Cc1cccc(NC(=O)c2cc3ccccc3o2)c1 | -1.37
53 | Cc1nc2ccc(NC3=NCCCCC3)cc2s1 | 0.806
54 | COc1ccc(CCCC(=O)NC2CCCCC2)cc1 | -0.301
55 | Fc1ccccc1/C=N/NC(=S)Nc1ccc(Cl)cc1Cl | 3.47 (active)
56 | CCc1nnc(NS(=O)(=O)c2ccc(NC(=S)NC(=O)c3ccc(F)cc3)cc2)s1 | 0.102
